Bioassay records deposited in PubChem BioAssay by The Scripps Research Institute Molecular Screening Center.
Only some compounds are listed: those with a hit (about 3.3% of all), similar ones and a draw of the others.
ABHD5 PLIN5 PPI = inhibitors of human ABHD5-perilipin-5 interaction; Split G. princeps luciferase complementation, luminescence, 4 h; Q00G26+Q8WTS1; AID 602281; inhibition, % at 4 µM; hit rate 0.78% among 360,000;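 active means inhibition above the mean inhibition across every tested compound plus 3 SD, cut at about 22% in these data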;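 further: 0% = DMSO only wells and the 100% control is not disclosed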
NOD2 RIPK2 PPI = blocks binding of human NOD2 to RIPK2; O43353; hit rate 0.38% among 360,000; AID 624267; CHO BLA complementation NOD2-RIPK2, CCF4 ratio; inhibition, % at 4.98 µM; in the data active means inhibition above about 21%;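 further: 0% = vehicle only and 100% = reference blocker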
Target sequence (O43353 whole entry, looked up): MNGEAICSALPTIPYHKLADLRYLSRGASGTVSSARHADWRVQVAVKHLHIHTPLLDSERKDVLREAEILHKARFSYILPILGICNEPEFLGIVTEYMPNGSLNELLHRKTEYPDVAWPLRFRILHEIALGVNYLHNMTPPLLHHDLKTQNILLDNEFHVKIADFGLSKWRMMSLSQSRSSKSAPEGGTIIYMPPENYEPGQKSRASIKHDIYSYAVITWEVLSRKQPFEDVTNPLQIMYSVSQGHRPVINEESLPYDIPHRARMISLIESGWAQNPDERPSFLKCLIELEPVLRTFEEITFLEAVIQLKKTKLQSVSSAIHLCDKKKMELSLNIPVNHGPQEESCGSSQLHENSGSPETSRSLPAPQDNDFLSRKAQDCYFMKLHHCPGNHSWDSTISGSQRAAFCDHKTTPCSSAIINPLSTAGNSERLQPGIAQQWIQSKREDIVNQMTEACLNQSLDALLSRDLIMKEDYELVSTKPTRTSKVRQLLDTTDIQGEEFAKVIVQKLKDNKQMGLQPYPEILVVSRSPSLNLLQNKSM
TLR9-MyD88 block = TLR9-MyD88 interaction inhibition | Q9NR96+Q99836 | CHO BLA complementation TLR9-MyD88, CCF4 FRET ratio | inhibition, % at 4.98 µM | hit rate 0.21% among 340,000 | AID 504734;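 active means inhibition above the mean over all tested compounds plus 3 SD, cut at about 21% in these data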;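 further: 0% = DMSO only wells and 100% = clavulanate BLA inhibitor control wells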
PRMT1 FP inh = blocks human protein arginine methyltransferase 1 | Q99873 | recombinant PRMT1, activity-based probe fluorescence polarization | inhibition, % at 2.79 µM | hit rate 1.3% among 370,000;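 active means inhibition above about 21% made by adding two undisclosed values, limit read from the data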
TLR4-MyD88 BLA = TLR4-MyD88 interaction inhibition in cells; O00206+Q99836; inhibition, % at 8.4 µM; AID 861; HeLa CL3-4 TLR4/MyD88 BLA complementation, FRET ratio; hit rate 0.18% among 200,000; in the data active means inhibition above about 25%;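 further: 0% = vehicle and 100% = reference inhibitor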
rCAG RNA binder = molecules binding r(CAG) RNA repeats; inhibition, % at 3 µM; r(CAG) RNA repeat, TO-PRO-1 dye displacement fluorescence; hit rate 1.3% among 370,000;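 active means inhibition above the plate cutoff, the mean of all test compounds on that plate plus 3 SD, cut at about 35% in these data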;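 further: 0% = DMSO alone and 100% = 100 µM mitoxantrone as full dye displacement; higher means more dye released from RNA so lower well fluorescence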
rCAG bind conf = r(CAG) RNA repeat binding, confirmation | shares compounds with rCAG RNA binder | inhibition, % at 3 µM | TO-PRO-1 dye displacement fluorescence | hit rate 70% among 4,300;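 active means inhibition above a per-plate cutoff, the mean inhibition of sample wells plus 3 SD, cut at about 35% in these data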;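 further: loss of TO-PRO-1 fluorescence as compound displaces dye from 1x1 AA loop RNA; 0% = DMSO only wells and 100% = 100 µM mitoxantrone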
DNA CAG counter = DNA CAG dye complex inhibition counter-screen; shares compounds with rCAG RNA binder; d(CAG) DNA oligo TO-PRO-1 dye displacement, fluorescence; inhibition, % at 3 µM; hit rate 94% among 4,300;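 active means inhibition above its plate's cutoff, the mean test-well inhibition plus 3 SD, cut at about 4.8% in these data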;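 further: 0% = DNA dye mix with DMSO and 100% = 100 µM mitoxantrone; hits displace the dye from DNA and so lower well fluorescence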
DNA CAG DR = DNA CAG dye complex inhibition, dose response counter-screen. shares compounds with rCAG RNA binder. DNA CAG/GTC duplex TO-PRO-1 dye displacement fluorescence. IC50, µM. hit rate 20% among 250. AID 686960; in the data active means IC50 below about 10 µM
* = called active by the depositor; i = inactive; nt = no result given; ! = not confirmed by another sample.

SMILES | ABHD5 PLIN5 PPI | NOD2 RIPK2 PPI | TLR9-MyD88 block | PRMT1 FP inh | TLR4-MyD88 BLA | rCAG RNA binder | rCAG bind conf | DNA CAG counter | others
Cc1c(CCC(=O)N[C@@H](C)C(=O)O)c(=O)oc2c(C)c3oc4c(c3cc12)CCCC4 | 1 | -6 | -4 | -5 | nt | 43* | 39* | 8.8*
N#Cc1c(-c2ccccc2)nc(SCC(=O)N(c2ccccc2)c2ccccc2)[nH]c1=O | -2 | 10 | -11 | 8 | -6 | 73* | 82* | 41*
N#Cc1c(NC(=O)Cn2cnc3ccccc3c2=O)oc(-c2ccccc2)c1-c1ccccc1 | -2 | 6 | 4 | -1 | 1 | 43* | 34 | 14*
O=S(=O)(NCc1ccc(F)cc1)c1ccc(Br)cc1Br | -3 | -1 | 5 | 0 | nt | -1 | nt | nt
COc1ccccc1N=c1oc2cc(O)ccc2cc1C(N)=O | -5 | -50 | -67 | -2 | -44 | 40* | 6 | 2
Cc1ccc(NC(=O)C2(c3cccs3)CCOCC2)cc1C | 3 | -5 | -2 | 0 | -3 | -3 | nt | nt
CCN(CC)c1ccc(C(=C2C=CC(=[N+](CC)CC)C=C2)c2ccc(S(=O)(=O)O)cc2S(=O)(=O)[O-])cc1 | -2 | 4 | -8 | 5 | nt | 46* | 58* | 18*
N#CC1=C(S)N(c2ccccc2)C(c2ccc(-c3cc(Cl)ccc3Cl)o2)NC1=O (centres undefined) | -5 | -5 | -1 | 0 | -9 | 59* | 55* | 18* | DNA CAG DR=5.5*
Cc1ccc([C@@H]2CC=C(C(=O)O)[C@H](c3ccccc3)N2S(=O)(=O)c2ccc(C)cc2)cc1 | -8 | -5 | -5 | 0 | nt | 56* | 59* | 22*
COC(=O)c1ccc(COc2ccccc2/C=N/Nc2cccc(C(=O)O)c2)cc1 | -5 | 4 | -16 | 3 | 8 | 16 | nt | nt
Cc1ccc(C(=O)CCC(=O)Nc2ccc(Cl)c(S(=O)(=O)Nc3cccc(Cl)c3)c2)cc1 | 15 | 2 | 10 | 3 | -3 | 35* | 35* | 12*
COc1cc(/C=N/N=C2/NC(=O)C(CC(=O)O)S2)ccc1OCc1cccc(Cl)c1 (centres undefined) | -1 | 7 | 2 | 1 | 0 | 43* | 26 | 5.5*
CCN(CC)c1c([N+](=O)[O-])c(=O)n(C)c2ccccc12 | -2 | -5 | 7 | 0 | -2 | 3 | nt | nt
CCn1nc(NS(=O)(=O)c2ccccc2)c2cc3cccc(C)c3nc21 | -5 | -11 | 0 | -4 | -11 | 41* | 33 | 11*
O=C(O)c1cccc(N/N=C/C2=C(Cl)c3cc(Cl)ccc3SC2)c1 | -2 | 0 | 10 | 15 | 12 | 35* | 80* | 50*
COc1cc(CN2C(=O)C(NC(=O)c3ccco3)(C(F)(F)F)C3=C2CC(C)(C)CC3=O)cc(OC)c1 (centres undefined) | -2 | -10 | -1 | -1 | 0 | -6 | nt | nt
CCCCCCCC/C=C\CCCCCCCC(=O)NCCc1ccc(O)c(O)c1 | 10 | -2 | 12 | 9 | nt | 47* | 21 | 7.2*
c1cn2c(NC3CCCCC3)c(-c3ccc(SC4CCCCC4)cc3)nc2cn1 | -8 | 3 | 1 | 0 | nt | 50*! | 37* | 8.3* | DNA CAG DR=>30
CCc1nc2c(OCc3cccc(OC)c3)cccn2c1N(C)C(=O)c1ccccc1F | 4 | 2 | nt | 7 | nt | 2 | nt | nt
CCCCNC(=O)NS(=O)(=O)c1ccc(NC(=O)CSc2nnc(-c3ccc(Cl)cc3)n2N)cc1 | nt | nt | nt | 5 | nt | 16 | nt | nt
O=C(CSc1ccc(Br)c2cccc(Cl)c12)Nc1ccc(S(=O)(=O)Nc2nccs2)cc1 | 16 | -10 | 0 | 5 | 6 | 77* | 75* | 43*
Cc1cn([C@H]2C[C@H](O)[C@@H](CNCc3ccc(CN(C)S(C)(=O)=O)o3)O2)c(=O)[nH]c1=O | 5 | 7 | 9 | -3 | nt | 2 | nt | nt
O=C(NCc1cccnc1)OC1CC2CC1[C@H]1CCCCN1C2=O (some centres undefined) | 5 | -6 | nt | 7 | nt | 0 | nt | nt
O=C(O)COc1ccc(/C=N/NC(=O)c2cn(-c3ccccc3)nc2-c2ccccc2)cc1 | 0 | 4 | -6 | 4 | nt | 43* | 35* | 10*
Cc1noc(NS(=O)(=O)c2ccc(NC(=O)CCCOc3ccc(Cl)cc3Cl)cc2)c1C | -5 | 3 | -4 | -2 | -6 | 87* | 73* | 38*
SMILES | ABHD5 PLIN5 PPI | NOD2 RIPK2 PPI | TLR9-MyD88 block | PRMT1 FP inh | TLR4-MyD88 BLA | rCAG RNA binder | rCAG bind conf | DNA CAG counter | others
Nc1cc(=O)[nH]c(SCC(=O)Nc2cccc(Cl)c2)n1 | 2 | -5 | 3 | 2 | -2 | 2 | nt | nt
NCc1csc(NC(=O)Nc2cccc(C(F)(F)F)c2)n1 | 4 | 2 | nt | 2 | nt | 53* | 51* | 11* | DNA CAG DR=>30
NC(=O)C1CCN(C(=O)c2ccc(Cl)c(NC(=O)c3cccs3)c2)CC1 | 4 | -11 | -10 | -2 | nt | 0 | nt | nt
FC(F)(F)Oc1cccc(Cn2ccc3ccc(-c4ccc5ccn(Cc6ccccc6)c5c4)cc32)c1 | nt | nt | nt | 2 | nt | 55* | 14 | 8.9*
COCCn1c(SCc2cc(C(C)=O)ccc2OC)nc2cc(Cl)ccc2c1=O | -3 | -11 | -6 | 0 | 8 | 42* | 4 | 4
COC(=O)C1=C(C(=O)OC)[C@@]2([C@H](Cc3ccc(C)cc3)Nc3ccccc3)C=C[C@@H]1O2 | nt | nt | nt | 0 | nt | nt | nt | nt
Cc1ccccc1S(=O)(=O)N1C(c2ccc(Cl)cc2)CC=C(C(=O)O)C1c1cccc(Cl)c1 (centres undefined) | -5 | -10 | nt | -4 | nt | 84* | 77* | 40*
CC(C)(C)c1cc(Cl)ccc1OCCn1ccnc1 | -1 | 2 | 3 | 2 | nt | -6 | nt | nt
O=C(NCc1ccccc1Cl)C1CCC(=O)N(CC2CCCCC2)C1 (centres undefined) | 4 | -2 | 6 | -4 | nt | -8 | nt | nt
Cc1[nH]c(=O)[nH]c(=O)c1S(=O)(=O)Nc1cccc([N+](=O)[O-])c1C | 1 | -6 | 2 | 1 | nt | 2 | nt | nt
CCOC(=O)c1c(NC2=NS(=O)(=O)c3ccccc32)sc2c1CCCCC2 | 3 | 0 | -13 | -4 | -8 | 0 | nt | nt
CN(C(=O)c1cc2ccccc2o1)c1c(N)n(Cc2ccccc2)c(=O)[nH]c1=O | 1 | -8 | -7 | -1 | nt | 8 | nt | nt
Cc1ccc(NC(=O)CN2C(=O)S/C(=C\c3cc(C)n(-c4cccc(C(=O)O)c4)c3C)C2=O)cc1 | 2 | -1 | 5 | 2 | 4 | 72* | 71* | 32* | DNA CAG DR=i
COc1ccc(C(=O)NCc2nnc(SCC(=O)c3ccccc3)o2)cc1 | -7 | 5 | 7 | -6 | nt | -2 | nt | nt
Cn1ccc2c(-c3cccc(C=O)c3)cc3c(c21)C1CCC3O1 (centres undefined) | 7 | -2 | nt | 1 | nt | 3 | nt | nt
O=C(c1cc(=O)[nH]c2ccccc12)N1CC=C(c2ccccc2)CC1 | 2 | 1 | -5 | -6 | nt | 0 | nt | nt
